Screens from PubChem BioAssay.
Sampled rows, rich in hits. Any-hit rate of the full collection: about 19%.
uPA generation: blocks generation of uPA at the cell surface. cell surface uPA generation assay, qHTS. Potency, µM (top dose mostly 38.3 µM), without a hit: top-dose activity change, negative = inhibition, usual class: inhibitors. 0.31% of 330,000 active. AID 540303; active means well fitted inhibition curve with a large enough effect; inconclusive means small, poorly fitted or top-dose-only effect; inactive means no such curve, though single readings can be large or run the other way; tested in mouse RAW 264.7 cells; further: potency means the concentration at half of the fitted maximal effect; nearly all actives have a fitted effect of over 55% in size
DT40 TDP1 CPT: DT40-hTDP1 cell growth loss with CPT; Potency, µM (doses to about 46.2 µM), without a hit: at the top dose activity change, negative = growth inhibition, most hits filed as inhibitors; AID 686979; chicken DT40 Tdp1-/-;hTDP1 cells + 20 nM CPT, ATP luminescence, 48 h; 12% of 420,000 active; further: potency means the concentration at half of the fitted maximal effect; nearly all actives have a fitted effect of over 55% in size
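Chicken DT40 Tdp1-/- cells complemented with human TDP1, 400 cells/well, exposed to compounds plus 20 nM camptothecin for at least 48 h at 37 C; viability read as ATP content by CellTiter-Glo luminescence.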
IL1B secr inh: inflammasome signaling inhibition, IL-1 beta readout; THP-1 LPS/ATP IL-1B secretion, AlphaLISA, 16 h; hits give low values; activity change, % at 57.5 µM; 4.7% of 360,000 active; in the data active means activity change below about -50%; inconclusive means mostly about -30% to -49%
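THP-1 cells pretreated 1 hr with compounds (up to 57.5 uM final), then stimulated with LPS (250 ng/mL final) plus ATP (1.25 mM final); secreted IL-1B measured by AlphaLISA after 16 hr, decreased signal indicating inhibition.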
HT1080-NT tox: kills 2HG-producing HT-1080-NT fibrosarcoma cells; HT-1080-NT fibrosarcoma viability, CellTiter-Glo ATP luminescence, 48 h; AID 686970; 1.6% of 360,000 active; Potency, µM (top dose mostly 46.1 µM), without a hit: at the highest dose activity, negative = less viability, usual class: cytotoxic;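 further: NT is the 2HG producing partner of a matched IDH1 knockdown line; potency means the concentration at half of the fitted maximal effect; 0% = DMSO-treated cells and -100% = media-only wells without cells; nearly all actives have a fitted effect of over 55% in size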
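HT-1080-NT; 750 cells/well; 5% FBS RPMI; 48 h compound, 37 degrees C; CellTiter-Glo luminescence; curve fitting and curve-class assignment.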
HT1080 IDH1KD tx: kills HT-1080 cells with IDH1 knockdown. 2% of 360,000 active. HT-1080 IDH1 knockdown viability, ATP luminescence, 48 h. Potency, µM (top dose mostly 46.1 µM), for the others: top-dose activity, negative = toxicity, actives largely listed as cytotoxic. AID 686971;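 further: potency means the concentration at half of the fitted maximal effect; 0% = DMSO wells and -100% = cell-free medium wells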
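Viability of IDH1-knockdown HT-1080 fibrosarcoma cells was assessed by CellTiter-Glo after 48 h at 37 °C with titrated compound; concentration-effect curves were classified by fit quality and response size.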
DT40 TDP1 no CPT: qHTS for Inhibitors of human tyrosyl-DNA phosphodiesterase 1 (TDP1): qHTS in cells in absence of CPT; 15% of 420,000 active; AID 686978, 2013; Potency, µM (titrated, usually from 46.2 µM), inactives show at the top dose activity change, negative = growth inhibition, usual class: inhibitors; DT40 Tdp1-/- hTDP1 cells, no CPT, ATP luminescence, 48 h; further: potency means the concentration at half of the fitted maximal effect; nearly all actives have a fitted effect of over 55% in size
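Stably hTDP1-transfected Tdp1-null chicken DT40 cells were treated with library compounds minus camptothecin and grown for at least 48 hr at 37 °C, after which cellular ATP was quantified by luminescence.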
* hit, by the source's call; [ ] = remark or other dose. Unless noted, the call rests on the fitted dose curve; in most records, active means well fitted curve in the direction sought with a large enough effect; inconclusive means small, poorly fitted or top-dose-only effect, or another doubt; inactive means no such curve, though single readings can be large; an effect the other way counts as inactive or inconclusive. Unless noted, on the % scale 0 is the no-effect control and ±100 the full control effect.

`Oc1cccc(Nc2nc(N3CCOCC3)nc(N3CCOCC3)n2)c1` gave uPA generation -4%, DT40 TDP1 CPT 5.2µM*, IL1B secr inh -22, HT1080-NT tox -12%, HT1080 IDH1KD tx inconclusive and DT40 TDP1 no CPT 8.2µM*.
CCCNC(=O)C1(C)CCN(Cc2ccc(-n3ccnc3)cc2)C1 (configuration not stated) was read as DT40 TDP1 CPT 1%, IL1B secr inh 0, HT1080-NT tox 11%, HT1080 IDH1KD tx 9% and DT40 TDP1 no CPT -5%.
Screening Cc1ccc(S(=O)(=O)N2CCN(C(=O)CC(C)n3cncn3)CC2)cc1C (configuration not stated) returned uPA generation -4%, DT40 TDP1 CPT 2%, IL1B secr inh 4, HT1080-NT tox -3%, HT1080 IDH1KD tx 9% and DT40 TDP1 no CPT -17%.
For O=C(Cn1c(C(F)(F)F)nc2ccccc21)N=Nc1c(O)[nH]c2ccc(Br)cc12 the results were uPA generation 15%, DT40 TDP1 CPT inconclusive, IL1B secr inh 28, HT1080-NT tox 1%, HT1080 IDH1KD tx 9% and DT40 TDP1 no CPT 18µM*.
COc1ccc(-c2cn3nc(N4CCCC(C(=O)NCc5ccc(Cl)cc5)C4)sc3n2)cc1 (configuration not stated) was read as DT40 TDP1 CPT 9.2µM* and DT40 TDP1 no CPT 8.2µM*.
`O=S1(=O)Nc2c(ccc3cccnc23)-c2ccccc21` gave uPA generation inconclusive, DT40 TDP1 CPT 1.2µM*, IL1B secr inh -100*, HT1080-NT tox 0.56µM*, HT1080 IDH1KD tx 0.32µM* and DT40 TDP1 no CPT 1.5µM*.
For Cc1ccc(-c2ccc(CN3C(CC(C)C)C(=O)N(Cc4cn(CC5CCCCC5)nn4)CCS3(=O)=O)cc2)cc1 (configuration not stated) the results were DT40 TDP1 CPT 21µM*, IL1B secr inh 6, HT1080-NT tox -24%, HT1080 IDH1KD tx inconclusive and DT40 TDP1 no CPT 16µM*.
For COc1ccccc1CNC(=O)c1cc2c(=O)oc3ccc(C)cc3c2s1 the results were DT40 TDP1 CPT 3% and DT40 TDP1 no CPT inconclusive.
For CC(=O)c1ccc(C(C)(C)c2ccc(C(C)=O)s2)s1 the results were uPA generation -6%, DT40 TDP1 CPT inconclusive, IL1B secr inh -9, HT1080-NT tox -11%, HT1080 IDH1KD tx -12% and DT40 TDP1 no CPT 23µM*.
Cc1ccc(-c2nc(CS(=O)CC(=O)NCc3ccco3)c(C)o2)cc1 (configuration not stated) was read as uPA generation -5%, DT40 TDP1 CPT 11%, IL1B secr inh -14, HT1080-NT tox -12%, HT1080 IDH1KD tx -10% and DT40 TDP1 no CPT -25%.
Screening O=C(C1CCC1)N1CCN(c2ccc(Cl)cc2)CC1 returned uPA generation -1%, DT40 TDP1 CPT -7%, IL1B secr inh -11, HT1080-NT tox 10%, HT1080 IDH1KD tx 6% and DT40 TDP1 no CPT inconclusive.
Screening O=C(C[n+]1cc(-c2ccc(F)cc2)n2c1CCC2)Nc1nc(-c2ccccc2)cs1 returned uPA generation 2%, DT40 TDP1 CPT inconclusive, IL1B secr inh -2, HT1080-NT tox -15%, HT1080 IDH1KD tx -30% and DT40 TDP1 no CPT inconclusive.
COc1ccccc1NC(=S)NCc1ccc(S(N)(=O)=O)cc1 was read as uPA generation -2%, DT40 TDP1 CPT -8%, IL1B secr inh -6, HT1080-NT tox 23%, HT1080 IDH1KD tx 5% and DT40 TDP1 no CPT -21%.
`COc1ccc(OC)c(CN2CCN(C(=O)c3cc(S(=O)(=O)N4CCOCC4)ccc3C)CC2)c1` gave uPA generation 4%, DT40 TDP1 CPT -6%, IL1B secr inh 6, HT1080-NT tox -15%, HT1080 IDH1KD tx -9% and DT40 TDP1 no CPT -10%.
Cc1ccc2nc(SCC(=O)c3ccc4c(c3)OCO4)[nH]c2c1 was read as uPA generation 3%, DT40 TDP1 CPT 4%, IL1B secr inh 24, HT1080-NT tox 3%, HT1080 IDH1KD tx 0% and DT40 TDP1 no CPT -20%.
`Cc1ccc(Nc2c(-c3ccc(C)o3)nc3ncccn23)cc1` gave uPA generation 1%, DT40 TDP1 CPT -9%, IL1B secr inh 79, HT1080-NT tox 7%, HT1080 IDH1KD tx 14% and DT40 TDP1 no CPT -19%.
Screening Cc1csc2nc(-c3ccc(NS(=O)(=O)c4cc(F)ccc4F)cc3)cn12 returned DT40 TDP1 CPT -10% and DT40 TDP1 no CPT -22%.
Screening COc1ccc(-n2c(CCNC(=O)c3ccc(-c4cccc(F)c4)cc3)nnc2SC)cc1 returned DT40 TDP1 CPT -1%[9.04 µM] and DT40 TDP1 no CPT inconclusive.
`COc1cc(Cl)c(C)cc1NC(=O)CCc1c(C)nc2cc(-c3cccc(F)c3)nn2c1C` gave DT40 TDP1 CPT 2% and DT40 TDP1 no CPT 6%.
For CCOc1ccc(-n2c(C)c3c(C)nnc(C)c3c2C)cc1 the results were DT40 TDP1 CPT 2.9µM*, IL1B secr inh 44, HT1080-NT tox -9%, HT1080 IDH1KD tx -31% and DT40 TDP1 no CPT 2.1µM*.
COC(=O)c1cc(CNC(=O)c2ccccc2F)cc(NC(=O)c2ccccc2OC)c1 was read as DT40 TDP1 CPT -17%[9.04 µM] and DT40 TDP1 no CPT 23µM*.
Cc1ccc(SCCCn2cncn2)cc1 was read as uPA generation 3%, DT40 TDP1 CPT -6%, IL1B secr inh 10, HT1080-NT tox 0%, HT1080 IDH1KD tx 1% and DT40 TDP1 no CPT -15%.
CN(C)c1ccc(CC(=O)N2CCCCC2c2cc(C(=O)Nc3cccc4c3CCCC4)no2)cc1 (configuration not stated) was read as DT40 TDP1 CPT 26µM*, IL1B secr inh -16, HT1080-NT tox -9%, HT1080 IDH1KD tx -8% and DT40 TDP1 no CPT inconclusive.
CC(C)(C)c1ccc(C(=O)NCC(=O)N/N=C/c2cccnc2)cc1 was read as uPA generation -2%, DT40 TDP1 CPT -18%, IL1B secr inh 32, HT1080-NT tox -1%, HT1080 IDH1KD tx 0% and DT40 TDP1 no CPT -27%.
For C=C[C@@]1(C)C[C@H](OC(=O)CSC(C)(C)CNC(=O)[C@@H](N)C(C)C)[C@@]2(C)C(C)CC[C@@]3(CCC(=O)[C@@H]32)[C@H](C)[C@H]1O (some centres not stated) the results were DT40 TDP1 CPT 0.11µM* and DT40 TDP1 no CPT 0.079µM*.
`COc1ccc(C(C(=O)NC2CCCCC2)n2c(=O)c(-c3ccco3)nc3ccccc32)cc1` (configuration not stated) gave DT40 TDP1 CPT inconclusive, IL1B secr inh -7, HT1080-NT tox -19%, HT1080 IDH1KD tx -26% and DT40 TDP1 no CPT 26µM*.
